The results in this text go back to PubChem BioAssay (NCI).

Common to all, as to experiment: NCI-60 one-dose screen, 48 h (100 = growth as untreated, 0 = no growth, -100 = all killed)
Conditions in all cases: 10 µM unless noted

Test [1] relates to SR leukemia.
Test [2] deals with RPMI-8226 leukemia.
Test [3] deals with OVCAR-8 ovarian.
Test [4] has as its system OVCAR-5 ovarian.
Test [5] deals with OVCAR-4 ovarian.
For test [6], the system named is SK-OV-3 ovarian.
The subject of test [7] is IGROV1 ovarian.
Test [8] has as its system OVCAR-3 ovarian.
For test [9], the system named is HS 578T breast.
In test [10] the test system is NCI/ADR-RES ovarian.
Test [11] has as its system T-47D breast.
In test [12] the test system is BT-549 breast.
Test [13] has as its system MDA-MB-435 melanoma.
The test system of test [14] is SW-620 colon.
Test [15] concerns MCF7 breast.
Test [16] deals with HCT-116 colon.
Test [17] deals with KM12 colon.
Test [18] has as its system HCC-2998 colon.

This is part of a sample that, as a whole, favours compounds with a hit. Of some 83,000 tested, about 20% had one in any assay.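 The endpoint reported here, percent growth, reads 100 for growth as untreated, 0 for no net growth and -100 for all cells dead.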 A number with no mark means an inactive call. Active and inactive are the calls of the source. How the source made its calls: active means growth percent below 10; inactive means the rest.

With `NC(=O)OCCn1cc(-c2nc(-c3c[nH]c4ncccc34)cs2)c2ccccc21`, the growth is 24.2% in [1]; 24.9% in test [2]; 41.6% in test [3]; 58.2% in test [4]; 71.7% in test [5]; 41.6% in [6]. In addition, the growth in test [7] is 41.3%; in [8] it was 27.9%; in [9], 41.4%; in test [10] it was 38.1%; in test [11], 44.7%; in test [12] it was 32.8%. The growth was -33.4% (active) in test [13]; 8.68% (active) in test [14]; 18.3% in [15]; 30.8% in [16]; 23% in [17].

Consider `Cc1cc2oc(=O)cc(CP(=O)(O)O)c2cc1O`, for which the growth in test [1] is 106%; in test [2], 118%; in [3] it was 99.5%; in test [4], 94%; in test [5] it was 103%; in [6], 105%. In addition, the growth was 91.6% in test [7]; 102% in [8]; 94.5% in test [9]; 105% in test [10]; 98.8% in test [11]; 105% in test [12]. Further, the growth is 99.9% in [13]; 88.9% in test [15]; 100% in test [16]; 103% in test [18]; 102% in test [17].

In the case of `COc1cc(/C=C\c2cc(/C=C\c3ccc(O)c(OC)c3)n(C(=O)CNc3ccc(Cl)cc3)n2)ccc1O`, the growth in test [1] was 3.39% (active); in test [2], 17.4%; in [3], 28.2%; in [4] it was 86.9%; in test [5] it was 56.6%; in test [6] it was 21.1%. In addition, the growth was 36.7% in test [7]; 22.9% in [8]; 30% in test [9]; 21% in test [10]; 31% in test [11]; 24.3% in test [12]. Moreover, the growth in test [13] is -7.11% (active); in test [14], 24.9%; in [15], 13.8%; in test [16], 7.69% (active); in [18], 48.6%; in test [17], 20.2%.

Consider `CC(C)=CC(=O)N[C@@H]1CC2CCC3C(CC[C@@]4(C)C3CC[C@@H]4C(C)N(C)C)[C@@]2(C)C[C@@H]1O` (some centres undefined), for which the growth in [1] was -39.8% (active); in test [2] it was -2.36% (active); in test [3], 81.8%; in [4], 81.4%; in test [5] it was 11.5%; in test [6], 81.3%. Besides, the growth in test [7] is 61.9%; in test [8] it was 46.5%; in test [9], 59.7%; in [10], 52.5%; in [11], 22.3%; in test [13] it was 12.6%. The growth was 28.2% in [14]; 33.9% in test [15]; 27.1% in [16]; 52% in test [18]; 38.2% in [17].
